ROS inducer: inducers of reactive oxygen species in cancer cells | U2OS ROS induction, H2DCF-DA fluorescence | hit rate 2% among 46,000 | AID 624156 | ROS induction (% of piperlongumine), % at 10 µM; in the data active means ROS induction above about 79%, passing the limit was not always enough;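 further: 0% = DMSO vehicle median and 100% = reference compound median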
An asterisk follows results filed as active. The sample as a whole holds a higher share of hits than the screen did.

How did Cc1ccc(S(=O)(=O)Nc2cccc3c2O[C@@H](CN(C)C(=O)Nc2ccc(C(F)(F)F)cc2)[C@@H](C)CN([C@@H](C)CO)C3=O)cc1 do in these assays?
ROS inducer: 26

What do the screens show for `Cc1ccc(S(=O)(=O)NC2=NCN(C3CCN(Cc4ccccc4)CC3)CN2)cc1`?
ROS inducer: -5

Results for Cc1cc(C)c2c(n1)sc1c(=O)n(/N=C/c3ccccc3)cnc12 ?
ROS inducer: 27

Results for COC(=O)c1ccc(-n2nnnc2SCCCC(=O)c2ccc(F)cc2)cc1 ?
ROS inducer: -7

How did COc1cc2c(cc1OC)CN(C(=O)[C@@H]1[C@H]3C(=O)O[C@H](c4ccccc4)[C@H](c4ccccc4)N3[C@H](c3ccccc3OCCO)[C@@]13C(=O)Nc1ccc(C#CC4(O)CCCCCC4)cc13)CC2 do in these assays?
ROS inducer: 88*

What do the screens show for `Cc1nc(-c2ccccc2)sc1C(=O)C1C(=O)C(=O)N(CCCN2CCOCC2)C1c1cccs1` (centres undefined)?
ROS inducer: 115*

Results for C[C@H](CO)N1C[C@H](C)[C@H](CN(C)C(=O)Nc2ccc3c(c2)OCO3)Oc2c(NC(=O)Nc3ccc(C(F)(F)F)cc3)cccc2C1=O ?
ROS inducer: 23

Results for C[C@@H]1CN([C@@H](C)CO)C(=O)CCCn2nncc2CO[C@H]1CN(C)S(=O)(=O)c1ccc(Oc2ccccc2)nc1 ?
ROS inducer: 138*

Results for C[C@@H]1CN([C@H](C)CO)C(=O)Cc2cc(NC(=O)Nc3ccc(F)cc3)ccc2O[C@@H]1CN(C)Cc1ccc(Oc2ccccc2)cc1 ?
ROS inducer: 40

Results for COc1ccc(-c2c(C#N)c(SCC(=O)c3ccccc3)nc3c2C(=O)CC(C)(C)C3)cc1 ?
ROS inducer: 138*

Results for C[C@@H]1CCCCO[C@H](CN(C)C(=O)Nc2ccccc2)[C@@H](C)CN([C@H](C)CO)C(=O)c2cc(NC(=O)Nc3ccc4c(c3)OCO4)ccc2O1 ?
ROS inducer: 5

Results for CCOC(=O)c1c(NC(=O)CSc2nc(C)cc(C(F)(F)F)n2)sc2c1CCCC2 ?
ROS inducer: -3

Results for O=C(Nc1sc2c(c1C(=O)N1CCOCC1)CCCCC2)c1ccccc1 ?
ROS inducer: -6

How did Cc1ccc(CN(C)C[C@@H]2OCc3cnnn3CCCC(=O)N([C@@H](C)CO)C[C@@H]2C)cc1 do in these assays?
ROS inducer: -1

What do the screens show for `C[C@@H]1CN([C@H](C)CO)C(=O)Cc2cc(NC(=O)Cn3cnnn3)ccc2O[C@@H]1CN(C)Cc1ccc(C(F)(F)F)cc1`?
ROS inducer: 87*

Results for C=CCn1c(=N)n(CC(=O)c2ccc(-c3ccccc3)cc2)c2ccccc21 ?
ROS inducer: -9

What do the screens show for `C[C@H]1CN([C@@H](C)CO)C(=O)CCCn2nncc2CO[C@H]1CN(C)Cc1ccc(-c2ccccc2)cc1`?
ROS inducer: 15

Results for C[C@@H]1CCCCO[C@@H](CN(C)C(=O)C2CCCCC2)[C@@H](C)CN([C@H](C)CO)C(=O)c2cc(NS(=O)(=O)c3cccs3)ccc2O1 ?
ROS inducer: 109*

What do the screens show for `COc1ccc(-n2c(N)c(-c3nc4ccccc4s3)c3nc(C#N)c(C#N)nc32)cc1`?
ROS inducer: 153*

What do the screens show for `C[C@H](CO)N1C[C@H](C)[C@@H](CN(C)S(=O)(=O)c2cn(C)cn2)Oc2ccc(NS(C)(=O)=O)cc2C1=O`?
ROS inducer: -6

How did O=[N+]([O-])c1ccc(N2CCNCC2)cc1NCc1ccccn1 do in these assays?
ROS inducer: 6

How did N#Cc1c(N)nc(SCC(=O)c2ccc3ccccc3c2)c(C#N)c1-c1cccc(F)c1 do in these assays?
ROS inducer: 23

How did C[C@H](CO)N1C[C@H](C)[C@H](CN(C)C(=O)Nc2ccccc2)Oc2ncc(C#Cc3cccc(F)c3)cc2C1=O do in these assays?
ROS inducer: 3

Results for CC(=O)OC[C@H]1O[C@@H](Oc2cc(OC(C)=O)c3c(=O)cc(-c4ccc(OC(C)=O)cc4)oc3c2)[C@H](OC(C)=O)[C@@H](OC(C)=O)[C@@H]1OC(C)=O ?
ROS inducer: 246*

Results for CSc1nnc(-c2ccc(S(=O)(=O)n3nc(C)cc3C)s2)n1C ?
ROS inducer: 7

How did Cc1cccc(C(=O)N/C(=C/c2ccc(N(C)C)cc2)C(=O)O)c1 do in these assays?
ROS inducer: 2

How did O=c1c2cnn(-c3ccccc3)c2ncn1C/C=C/c1ccccc1 do in these assays?
ROS inducer: 26

How did C[C@H]1CN([C@@H](C)CO)C(=O)Cc2cc(NC(=O)c3ccncc3)ccc2O[C@@H]1CN(C)S(=O)(=O)c1ccc(Cl)cc1 do in these assays?
ROS inducer: 24

What do the screens show for `COc1ccc(-c2nn(-c3ccccc3)cc2C(=O)OCC(C)C)cc1`?
ROS inducer: 30

Results for C[C@H](CO)N1C[C@H](C)[C@H](CN(C)C(=O)Nc2ccccc2)Oc2ncc(C#Cc3ccc(F)cc3)cc2C1=O ?
ROS inducer: 132*

Results for COc1cccc(NC(=O)N(C)C[C@H]2OCc3cn(nn3)CCCC(=O)N([C@H](C)CO)C[C@@H]2C)c1 ?
ROS inducer: -5

What do the screens show for `CC(C)(C)OC(=O)CC[C@]12N=C(c3ccc(OCCCO)cc3)O[C@H]1c1ccccc1CN(Cc1ccccc1)C2=O`?
ROS inducer: 32

What do the screens show for `Cc1ccc(CSc2nc3ccccc3c(=O)n2CCc2ccccc2)cc1`?
ROS inducer: 17

Results for C[C@H](CO)N1C[C@H](C)[C@H](CN(C)Cc2ccccc2)Oc2ccc(NC(=O)C3CCCCC3)cc2C1=O ?
ROS inducer: -22

Results for O=C(/C=C/c1ccccc1)Nc1ccc(N2CCN(c3ccc(C(F)(F)F)cn3)CC2)nc1 ?
ROS inducer: -2

How did Cc1ccc(NC(=O)C(C)Oc2ccc(Cl)cc2Cl)c([N+](=O)[O-])c1 (centres undefined) do in these assays?
ROS inducer: 10

How did NC(=O)[C@]1(CCS(=O)(=O)c2ccccc2)N=C(c2ccc(OCCCO)cc2)O[C@@H]1c1ccccc1 do in these assays?
ROS inducer: 46

What do the screens show for `C[C@H]1CN([C@@H](C)CO)C(=O)c2cccc(NC(=O)Nc3ccc4c(c3)OCO4)c2O[C@@H]1CN(C)Cc1ccc2c(c1)OCO2`?
ROS inducer: 9

Results for COc1ccc(NC(=O)N(C)C[C@H]2Oc3ccc(NC(=O)Cc4cn(C)c5ccccc45)cc3C(=O)N([C@@H](C)CO)C[C@@H]2C)cc1 ?
ROS inducer: -6

How did Cc1ccc(S(=O)(=O)N(C)C[C@@H]2Oc3ccc(NC(=O)Nc4ccccc4)cc3CC(=O)N([C@H](C)CO)C[C@@H]2C)cc1 do in these assays?
ROS inducer: 5

Results for c1ccc2c(N3CCCCC3)nc(N3CCCCC3)nc2c1 ?
ROS inducer: 20

Results for C[C@H]1CN([C@@H](C)CO)C(=O)c2cc(NC(=O)Nc3ccc4c(c3)OCO4)ccc2O[C@H]1CN(C)Cc1ccc(C(F)(F)F)cc1 ?
ROS inducer: 34

What do the screens show for `COC(=O)N(C)C[C@H]1OCc2cn(nn2)CCCC(=O)N([C@H](C)CO)C[C@H]1C`?
ROS inducer: -20

Results for Cc1ccc(S(=O)(=O)Nc2cccc3c2O[C@H](CN(C)C(=O)Nc2ccc(C(F)(F)F)cc2)[C@@H](C)CN([C@H](C)CO)C3=O)cc1 ?
ROS inducer: -10

Screening results (PubChem)
